Source: PubChem BioAssay (Tox21)
Several values for one entry are separate records, joined by “and”; a condition that tells them apart may be missing. Equal entries are not always repeated. Results filed as inconclusive are left out. A call without a number means that no potency is given here. Activity calls are given as the source filed them. Calls come from the whole dose curve; as a rule, active = well fitted inhibition curve with a large enough effect in the repeat runs; inconclusive = weak or mixed curves; inactive = no such curve, though single readings can be large or run the other way.

Target: Cytochrome P450 2D6 (Homo sapiens) (UniProt P10635)
Assay: Cytochrome P450 Family 2 Subfamily D Member 6 (CYP2D6) small molecule antagonists: luciferase reporter qHTS assay (AID 1671196); note: nearly all actives have a fitted effect of over 50% in size
Details: P450-Glo CYP2D6 enzyme assay, luciferin luminescence, 1 h; series mostly up to 115 µM
Summary of the method: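 Read-out is luminescence from luciferin formed by CYP2D6 turnover of a proluciferin substrate, recorded as relative luminescence units. Reactions ran 1 h at room temperature after NADPH regeneration solution was added.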
Potency is the fitted concentration of half-maximal effect.

Chain of Cytochrome P450 2D6 (Homo sapiens) (P10635 whole entry, looked up): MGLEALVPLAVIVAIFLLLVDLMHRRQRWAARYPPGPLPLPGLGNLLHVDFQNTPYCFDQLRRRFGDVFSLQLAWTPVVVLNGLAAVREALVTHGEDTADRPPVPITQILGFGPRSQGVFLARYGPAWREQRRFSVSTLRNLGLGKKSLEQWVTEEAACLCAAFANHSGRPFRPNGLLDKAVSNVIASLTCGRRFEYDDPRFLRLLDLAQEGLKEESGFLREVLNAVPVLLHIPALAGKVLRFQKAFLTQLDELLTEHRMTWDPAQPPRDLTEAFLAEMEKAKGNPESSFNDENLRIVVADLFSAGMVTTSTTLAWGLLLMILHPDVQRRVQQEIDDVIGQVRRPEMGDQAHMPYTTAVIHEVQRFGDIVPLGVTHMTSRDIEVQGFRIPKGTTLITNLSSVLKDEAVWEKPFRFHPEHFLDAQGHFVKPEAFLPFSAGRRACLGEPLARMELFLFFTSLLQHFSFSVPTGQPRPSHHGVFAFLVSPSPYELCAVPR

SMILES | Potency
COC(N)=O | inactive
NC(=O)CI | 63.8 µM (active)
COc1cc(CC(C)N)cc2c1OCO2 (stereo not drawn) | 2.09 µM (active)
CCCCCCC#N | 38.7 µM (active)
Brc1ccc(Oc2ccccc2)cc1 | inactive
O=C(NC(=O)c1c(F)cccc1F)Nc1cc(Cl)c(Oc2ncc(C(F)(F)F)cc2Cl)c(Cl)c1 | inactive
CCCN(CC1CC1)c1c([N+](=O)[O-])cc(C(F)(F)F)cc1[N+](=O)[O-] | inactive
C=CCC1([C@H](C)CCC)C(=O)NC(=O)NC1=O | inactive
CCCCCCCCCCOC(=O)c1ccccc1C(=O)OCCCCCCCCCC | inactive
C=CC(=O)OC(C)(C)C | inactive

Target: Cytochrome P450 2C19 (Homo sapiens) (UniProt P33261)
Assay: Cytochrome P450 Family 2 Subfamily C Member 19 (CYP2C19) small molecule antagonists: luciferase reporter qHTS assay (AID 1671197); note: nearly all actives have a fitted effect of over 65% in size
Details: P450-Glo CYP2C19 enzyme, luciferin luminescence, 1 h; series mostly up to 115 µM
Summary of the method: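 Luminescent readout of CYP2C19 activity: luciferin product detected 20 min after adding detection reagent. Before that, compound and enzyme-substrate mix preincubated 10 min at room temperature; NADPH-regenerating system started a 1 h, 37C reaction. Ketoconazole as positive control.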

Chain of Cytochrome P450 2C19 (Homo sapiens) (P33261 whole entry, looked up): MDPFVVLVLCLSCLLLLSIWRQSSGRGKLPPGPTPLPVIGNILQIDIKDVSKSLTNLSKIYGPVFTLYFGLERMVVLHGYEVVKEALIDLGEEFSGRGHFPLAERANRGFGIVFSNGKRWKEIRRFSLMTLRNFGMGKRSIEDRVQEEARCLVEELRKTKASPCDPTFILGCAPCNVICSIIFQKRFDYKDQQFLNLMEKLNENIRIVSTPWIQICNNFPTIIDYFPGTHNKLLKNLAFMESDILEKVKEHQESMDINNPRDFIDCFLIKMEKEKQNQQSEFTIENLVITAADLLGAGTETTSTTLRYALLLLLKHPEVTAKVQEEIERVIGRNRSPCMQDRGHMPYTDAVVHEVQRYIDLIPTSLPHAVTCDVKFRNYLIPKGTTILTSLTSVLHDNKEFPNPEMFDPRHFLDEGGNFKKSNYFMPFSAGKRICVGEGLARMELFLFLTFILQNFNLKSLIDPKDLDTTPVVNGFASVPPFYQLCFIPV

SMILES | Potency
O=C(O)c1ccccc1C(=O)Nc1cccc2ccccc12 | 15.9 µM (active)
CNC(C)Cc1ccccc1OC (stereo not drawn) | inactive
CC(C)=CCOc1c2occc2cc2ccc(=O)oc12 | 4.36 µM (active)
CCCCNP(N)(N)=S | 50.2 µM (active)
Cc1ccc2ccccc2c1 | inactive
COC(C)(C)CCC[C@H](C)C/C=C/C(C)=C/C(=O)OC(C)C | 17.8 µM (active)
COC(N)=O | inactive
CCCC(=O)Cl | inactive
NC(=O)CI | 80.4 µM (active)
CCBr | inactive
NNC(=O)c1cccnc1 | 71.3 µM (active)
N#CCc1ccccc1 | inactive
CC(Cl)Cl | inactive
CCCN(CCCl)c1c([N+](=O)[O-])cc(C(F)(F)F)cc1[N+](=O)[O-] | 17.8 µM (active)
COc1cc(CC(C)N)cc2c1OCO2 (stereo not drawn) | inactive
CCOP(=O)(OCC)SCCSCC | 21.4 µM (active) and 35.6 µM (active)
CC(C)(C)C(O)C(Oc1ccc(Cl)cc1)n1cncn1 (stereo not drawn) | 0.796 µM (active)
NC(=O)C(Cl)(Cl)Cl | inactive
Brc1ccc(Oc2ccccc2)cc1 | 81.7 µM (active) and 31.7 µM (active)
CCOP(O)OCC | inactive
Cc1ccc(N)cc1C | 28.5 µM (active)
C=CCC1([C@H](C)CCC)C(=O)NC(=O)NC1=O | inactive
CCCCCCCCCCOC(=O)c1ccccc1C(=O)OCCCCCCCCCC | inactive
O=NN1CCCCCC1 | inactive
IC(I)=C(I)I | 7.1 µM (active)
CC1(C)[C@H](C=C(Cl)Cl)[C@@H]1C(=O)O[C@@H](C#N)c1cccc(Oc2ccccc2)c1 | 7.96 µM (active)
C=CC(=O)OC(C)(C)C | 30.6 µM (active)
CCOP(=S)(OCC)Oc1nc(Cl)c(Cl)cc1Cl | 2.25 µM (active) and 5.03 µM (active)
